This assay has as its target alpha-synuclein (aSyn) WT (human, UniProt P37840 1-140). Kind of assay: RNA Bind-n-Seq. The settings on record: ssRNA.

Results on 67 sequences are retold here after doi:10.1101/2023.07.10.548322.

On to GGCGGGGGGUGA, for which the binding signal came to 43.8 enrichment score. With AGGGGGGAGCAG, the binding signal was determined as 49.1 enrichment score. Regarding UGGGGGAUGAGG, the binding signal turned out to be 46.4 enrichment score. For the sequence UGGGUGGGUGGG, the binding signal is 46.4 enrichment score. Turning to UUGGGCGGGUAG, the binding signal was found to be 49.1 enrichment score.

For GAGGCGGGAGGG, the binding signal stood at 43.8 enrichment score.

With GGAGGUAGGGAG, the binding signal was determined as 43.8 enrichment score. Take GAGGAGGGUGGG: the binding signal is 57.4 enrichment score. GGUUGGGAGCGG had a binding signal of 43.8 enrichment score. The sequence UGAGUGGGUGGU returned a binding signal of 43.8 enrichment score. AGGGUGGCGGUG showed a binding signal of 49.1 enrichment score. Take AGUGCGGGGGGG: the binding signal turned out to be 49.1 enrichment score. GGGUGGGCGGAU: the binding signal turned out to be 43.8 enrichment score. As to GGGGAUGGUAGG, the binding signal is 43.8 enrichment score.

On to UGUGGGCGGGAG, for which the binding signal worked out at 54.6 enrichment score. In the case of GUGUGGCGGAGG it was 46.4 enrichment score. The sequence GCGGGAGGGCGG showed a binding signal of 49.1 enrichment score. For AGUGGGGGGGAG, the binding signal worked out at 43.8 enrichment score. On to GGAGGCAGUGGG, for which the binding signal turned out to be 41.1 enrichment score. In turn, GGAAUGGGGUGG came in with a binding signal of 43.8 enrichment score.

With GUGGAUGGCGGG, the binding signal was found to be 49.1 enrichment score.

Consider GGGCUGGGAGUG, for which the binding signal came out at 41.1 enrichment score. In turn, UAGGUUGGGGGU had a binding signal of 46.4 enrichment score. The value for UGGGGUGGGAGU was 46.4 enrichment score. The value for GCGGGCAGGUGG was 43.8 enrichment score. On to UGGGGGAUGGAG, for which the binding signal was found to be 41.1 enrichment score.

The sequence GGUGUGGGUGUG gave a binding signal of 51.8 enrichment score.

Sequence AGUGGGGGGGUG displayed a binding signal of 43.8 enrichment score. CGUGGGGAGUGG displayed a binding signal of 41.1 enrichment score.

Take GUGGGGGGGGCA: the binding signal amounted to 43.8 enrichment score. GGCGAAGGGAGG came in with a binding signal of 49.1 enrichment score. The sequence AGGGGUUUUGGG returned a binding signal of 43.8 enrichment score. GAGGGGCUGGCG: the binding signal was 41.1 enrichment score. The value for GGGUGGGCGGGG was 96 enrichment score; that for GGCGGUUGUUGG was 46.4 enrichment score; that for GGGGGGAUUGGG was 57.4 enrichment score. As for UGGGGGGAGAAG, the binding signal is 41.1 enrichment score. Regarding GCGGGGGGGCUG, the binding signal came to 43.8 enrichment score. The sequence GGGCAGUGGAGG came in with a binding signal of 54.6 enrichment score.

UGGGGUAUUGGG yielded a binding signal of 43.8 enrichment score. Take GUGGGGAAGGGU: the binding signal turned out to be 49.1 enrichment score. In the case of CGUGGGAGGGGG it was 43.8 enrichment score. In the case of GCGGGGUUAGGG it was 49.1 enrichment score; in that of GUGUAGGUGGGG, 43.8 enrichment score. Take GGUAGGCUGUGG: the binding signal worked out at 49.1 enrichment score. In the case of UGAUGGGGGUGG it was 43.8 enrichment score; in that of AUGGGGUGGGCG, 41.1 enrichment score.

Sequence GCGGGAUGGGGG came in with a binding signal of 43.8 enrichment score. The value for UGGGUUUGGGGG was 46.4 enrichment score. GGUGGAUGAGGG showed a binding signal of 41.1 enrichment score. Take GGGGGUGGUGUU: the binding signal worked out at 49.1 enrichment score. Take AGGGGAGCUGGG: the binding signal was 41.1 enrichment score. The sequence GGAGGAAGGGGA gave a binding signal of 41.1 enrichment score. On to CGGGUGGGAUGG, for which the binding signal worked out at 43.8 enrichment score. The value for AGUUGGUGGUGG was 46.4 enrichment score. Sequence GGGAGCGGGGGA returned a binding signal of 46.4 enrichment score.

Turning to GGCAGGCUGUGG, the binding signal came to 41.1 enrichment score.

GGCGGGCGGAGG showed a binding signal of 49.1 enrichment score. For the sequence UGGGAGGGGAGU, the binding signal was 43.8 enrichment score. Sequence AUGGGAGUGGGG displayed a binding signal of 43.8 enrichment score.

In turn, UGGGGAGUGGGU showed a binding signal of 51.8 enrichment score. Consider UAGGGGUUGUGG, for which the binding signal came out at 43.8 enrichment score. In the case of GGGGUGGUGUUG, the binding signal was 46.4 enrichment score.

With GUGGGGGUGGAU, the binding signal turned out to be 60.2 enrichment score. Sequence GGAGGUGGUGGA had a binding signal of 46.4 enrichment score. In turn, UGGCGGGGUGGA displayed a binding signal of 46.4 enrichment score.

UGGAUGGCGGGG returned a binding signal of 43.8 enrichment score.
